The campaign covered roughly 410,000 compounds. About 7,200 (1.8%) were called active. Entries that show only a call come without a potency. Roughly 7% stayed inconclusive and do not appear here. This excerpt belongs to a sample that is enriched for actives. Values without a mark were called inactive. Calls come from the whole dose curve; as a rule, active = well fitted activation curve with a large enough effect; inconclusive = small, poorly fitted or top-dose-only effect, or another doubt; inactive = no such curve, though single readings can be large or run the other way.
Experiment: qHTS of TDP-43 Inhibitors; note: nearly all actives have a fitted effect of over 50% in size
Details: TDP-43 expressing yeast growth rescue, BacTiter-Glo, 24 h; series mostly up to 46.1 µM
Outline: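 Cell-based yeast growth screen: TDP-43 expression induced in galactose, inoculum OD600=0.02 after raffinose pregrowth to mid-log. Read-out BacTiter-Glo luminescence at 24 hr, 30 deg C; inhibition of toxicity seen as signal increase.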
In the case of `COc1ccc(NC(=O)CSc2nccn2C2CCCC2)cc1OC`, the Potency is reported as “inactive”. For `CCOc1ccc(NC(=O)c2cc(S(=O)(=O)N3CCCC3)c[nH]2)cc1`, the Potency was “inactive”. With `Clc1cccc(Cc2c(-c3cccc(Cl)c3)nc3ccc(Cl)cn23)c1` the Potency was 12.6 µM (active). In the case of `N#Cc1nc(/C=C/c2ccc(F)cc2)oc1NC1CCCCC1`, the Potency is reported as “inactive”. For `Cc1nn(-c2ccc(N3CCCCC3)nn2)c(C)c1CCC(=O)NCc1ccccc1F`, the Potency was “inactive”. For `Cc1nnc(NCc2ccccc2)c2c1nnn2Cc1ccc(F)cc1`, the Potency was “inactive”. In the case of `Cc1nc(Cl)cc(N/N=C/c2ccccc2)n1`, the Potency is reported as 7.94 µM (active). With `Cc1oc(C(N)=O)cc1COc1ccc(C(N)=O)cc1` the Potency was “inactive”. For `COc1ccccc1N1CCN(CCCCOc2ccc(F)cc2)CC1`, the Potency was “inactive”. For `O=C(O)c1c(CNCc2cccc(F)c2)c2ccccc2n1Cc1ccccc1`, the Potency was “inactive”. For `O=C(c1cnn(-c2ccc(Cl)cc2)c1)c1ccccc1O`, the Potency was “inactive”. In the case of `Cc1cc(NC(=O)CSc2nccn2-c2ccc([N+](=O)[O-])cc2)no1`, the Potency is reported as “inactive”. For `CC(C)C1Cc2[nH][nH]c(=O)c2C(c2ccc(Cl)cc2)O1` (configuration not stated), the Potency was 20 µM (active). For `COc1ccc(NC(=O)CCCN2C(=O)CCn3nc(-c4cn(C)c5ccccc45)cc32)cc1OC`, the Potency was “inactive”. In the case of `COC(=O)C1NN=C(C(=O)c2ccc(Br)cc2)C1c1cccc(Br)c1` (configuration not stated), the Potency is reported as 25.1 µM (active). In the case of `CC(=O)NNC(=O)c1csc(Cc2c(Cl)sc3ccc(Cl)cc23)n1`, the Potency is reported as “inactive”. With `CC(=O)c1ccc(NC(c2ccc(F)cc2)c2nnc(-c3ccccc3)o2)cc1` (configuration not stated) the Potency was “inactive”. For `CCOC(=O)c1c(C)[nH]c(CCC(=O)NCCCN2CCN(c3cccc(Cl)c3)CC2)c1C`, the Potency was “inactive”. In the case of `Cc1cc(C)cc(NC(=O)Cn2nc(N3CCN(c4ccccc4)CC3)ccc2=O)c1`, the Potency is reported as “inactive”. With `Cc1cc(C(=O)CCl)c(C)n1CC1COc2ccccc2O1` (configuration not stated) the Potency was 20 µM (active). With `Cc1ccc(SCC(=O)Nc2ccc3oc(-c4ccccc4C)nc3c2)cc1` the Potency was “inactive”. For `COc1ccc(-c2cc3nc(C)c(CCC(=O)NC(C)CCc4ccco4)c(C)n3n2)c(OC)c1` (configuration not stated), the Potency was 17.8 µM (active). In the case of `CCOc1ccc(N(CC)C(=O)c2cc3c(=O)oc4ccccc4c3s2)cc1`, the Potency is reported as “inactive”. With `Cc1ccccc1CSCCNC(=O)C1CCN(S(=O)(=O)Cc2ccccc2)CC1` the Potency was “inactive”. For `CCC(C)c1ccc2oc(-c3ccc(NC(=O)c4cc5ccccc5o4)cc3)nc2c1` (configuration not stated), the Potency was “inactive”. In the case of `CCOc1ccc(NC(=O)Cn2c(C)ccc(C#N)c2=O)cc1`, the Potency is reported as “inactive”. For `C=Cc1ccc(Cn2c(C(=O)OC)cc3sc(C)cc32)cc1`, the Potency was “inactive”. In the case of `O=C(OCC(=O)N1CCOCC1)c1ccc(N2CCOCC2)c([N+](=O)[O-])c1`, the growth rescue (activation) is reported as 7.7% [at 9.22 µM]. For `O=C(O)c1ccccc1CSc1nc2ccccc2s1`, the Potency was 12.6 µM (active). For `CCn1c(SCC(=O)Nc2ccccc2F)nc2c(c1=O)SC(C)C2` (configuration not stated), the Potency was 35.5 µM (active). `CCCCN(C)c1nnc(NC(=O)Nc2ccc(Br)c(C)c2)s1` gave a growth rescue (activation) of 22.1% [at 9.22 µM]. In the case of `COc1cc(/C(=C/c2ccccc2)c2ccccc2)c2c(c1)oc1ccccc12`, the Potency is reported as “inactive”. With `COc1ccccc1-c1cc2nc(NCc3cccc(Cl)c3)ccn2n1` the Potency was 17.8 µM (active). With `Cc1n[nH]c(C)c1S(=O)(=O)N1CCCC(C(=O)NCC2COc3ccccc3O2)C1` (configuration not stated) the Potency was “inactive”. In the case of `CCC(=O)Nc1ccc2nc(SCC(=O)N3CCc4ccccc43)sc2c1`, the Potency is reported as “inactive”. In the case of `COc1ccccc1-n1c(-c2ccc(C)cc2)cn2c3c(=O)n(C)c(=O)n(C)c3nc12`, the Potency is reported as “inactive”. With `COc1ccc([C@H]2CC(=O)C=C(c3ccc(CO)cc3)C2)cc1` the Potency was “inactive”. In the case of `Cc1cc(C)cc(-n2ccnc2SCC(=O)Nc2nc3ccccc3s2)c1`, the Potency is reported as “inactive”. In the case of `CC1=NNC(=O)C1CCC(=O)N/N=C\c1cccc(Cl)c1` (configuration not stated), the Potency is reported as “inactive”. For `Cc1ccc(Cc2c(-c3ccco3)nc3ccc(Cl)cn23)cc1`, the Potency was 6.31 µM (active). With `Cc1nc2nc3c(cn2n1)C(=O)CC(c1ccccc1)C3` (configuration not stated) the Potency was “inactive”. For `CCOC(=O)c1c(SCC(=O)Nc2cccc(C)c2C)nc(=O)[nH]c1C`, the Potency was “inactive”. For `CCC1CCCCN1C(=S)NC(=O)c1ccco1` (configuration not stated), the Potency was “inactive”. For `CCOc1ccc(C(=O)Nc2ccc3nc4c(c(Nc5ccccc5OC)c3c2)CCCC4)cc1`, the Potency was “inactive”. For `CC1=C[C@H]2Cc3cc(C)cc(C)c3S(=O)(=O)[C@@H]2C=C1`, the Potency was 15.8 µM (active). In the case of `CC1=C(C(=O)Nc2ccccc2Cl)C(c2cccs2)n2ncnc2N1` (configuration not stated), the Potency is reported as “inactive”. In the case of `Cc1ccc(CNC(=O)CCc2c(C)nc3c(c(C)nn3-c3ccccc3)c2C)cc1`, the Potency is reported as “inactive”. With `COc1cc(NS(=O)(=O)c2ccc3ccccc3c2)c2ncccc2c1` the Potency was 12.6 µM (active). For `Cc1cc(Br)ccc1NC(=O)Cn1cnc2sc(C)c(S(=O)(=O)N3CCN(C)CC3)c2c1=O`, the Potency was “inactive”. For `COc1ccccc1-c1n[nH]nc1C1=CC(=O)CC(C)(C)C1`, the Potency was “inactive”. In the case of `Cc1ccc(CCNC(=O)c2ccc(CS(=O)(=O)Cc3cccc(C)c3)o2)cc1`, the Potency is reported as “inactive”. In the case of `COc1ccc(CCNc2nc(-c3ccc(Cl)cc3)cc(C(F)(F)F)n2)cc1OC`, the Potency is reported as “inactive”. With `O=C(NCc1ccccc1)c1cc(-c2cccc(Cl)c2)on1` the Potency was “inactive”. With `O=C(Nc1cccc(F)c1)[C@@H]1CCCN1` the Potency was “inactive”. In the case of `CC1CN(C(=O)c2cc(COc3c(F)cccc3F)on2)CCN1C` (configuration not stated), the Potency is reported as “inactive”. For `CCOc1ccc(CCNC(=O)Cn2nc(CC)n3c(cc4sc(CC)cc43)c2=O)cc1OCC`, the Potency was “inactive”. With `Cc1ccc(-c2nc(CS(=O)(=O)CC(=O)NCc3ccccc3Cl)c(C)o2)cc1` the Potency was “inactive”. For `CC(C)(C)c1ccc(S(=O)(=O)N2CCN(C(=O)c3cc(-c4ccc(Br)cc4)n[nH]3)CC2)cc1`, the Potency was “inactive”. In the case of `CCC(Sc1nnc(-c2ccc(OC)cc2)c(-c2ccc(OC)cc2)n1)C(=O)NC1CCCCC1` (configuration not stated), the Potency is reported as “inactive”. For `CCc1nn(CCCC(=O)NCc2ccccc2OC)c(=O)c2cc3occc3n12`, the Potency was “inactive”. `CC(C)CC(=O)NC(=S)NNC(=O)c1cccc([N+](=O)[O-])c1` gave a growth rescue (activation) of -4.92% [at 9.22 µM]. With `CCOc1ccc(OCC)c(NC(=O)c2c(C)nn(-c3ccccc3)c2-n2cccc2)c1` the Potency was “inactive”.

— PubChem BioAssay AID652104 (National Center for Advancing Translational Sciences (NCATS), 2013)
Potency is the fitted concentration of half-maximal effect.
